Test results published in PubChem BioAssay AID1159580 (chemical genetic matrix, 2015).
“And” between values parts separate entries of the source, which are not always exact repeats. Identical values can stand only once. Among all 5,500 compounds or so, about 2,000 (36%) were called active. Roughly 18% stayed inconclusive and do not appear here. This is one part of the list. Unmarked numbers belong to inactive results. Cut-off read from the data, not from the text of the source: active = normalized growth mostly below about 0.91 (no sharp cut-off); inconclusive = no clear call, values can overlap the other calls; inactive = mostly above about 0.92.

Test: chemical genetic growth profiling, strain panel (AID 1159580);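 note: tested at 20 µM; growth read once vehicle control cultures reached saturation at 30 °C; 1 = growth at the plate median or of vehicle wells; lower values mean less growth of the strain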
Details: growth OD

Compound: CC(C(=O)O)c1cccc(Oc2ccccc2)c1 (configuration not stated)
- normalized growth (S. cerevisiae deletion strains, locus YAL013W, strain DEP1, hits give low values): 0.963
- normalized growth (S. cerevisiae deletion strains, locus YBR021W, strain FUR4, hits give low values): 0.983
- normalized growth (S. cerevisiae deletion strains, locus YBR229C, strain ROT2, hits give low values): 0.94
- normalized growth (S. cerevisiae deletion strains, locus YCL029C, strain bik1, hits give low values): 0.98
- normalized growth (S. cerevisiae deletion strains, locus YDL035C, strain GPR1, hits give low values): 0.983
- normalized growth (S. cerevisiae deletion strains, locus YDL074C, strain BRE1, hits give low values): 0.997
- normalized growth (S. cerevisiae deletion strains, locus YDL101C, strain DUN1, hits give low values): 0.96
- normalized growth (S. cerevisiae deletion strains, locus YDL134C, strain PPH21, hits give low values): 0.976
- normalized growth (S. cerevisiae deletion strains, locus YDL185W, strain tfp1, hits give low values): 0.948
- normalized growth (S. cerevisiae deletion strains, locus YDL192W, strain arf1, hits give low values): 0.973
- normalized growth (S. cerevisiae deletion strains, locus YDR101C, strain arx1, hits give low values): 0.984
- normalized growth (S. cerevisiae deletion strains, locus YDR150W, strain NUM1, hits give low values): 0.947
- normalized growth (S. cerevisiae deletion strains, locus YDR162C, strain NBP2, hits give low values): 0.969
- normalized growth (S. cerevisiae deletion strains, locus YDR318W, strain mcm21, hits give low values): 0.988
- normalized growth (S. cerevisiae deletion strains, locus YDR388W, hits give low values): 0.978
- normalized growth (S. cerevisiae deletion strains, locus YDR502C, strain sam2, hits give low values): 0.981
- normalized growth (S. cerevisiae deletion strains, locus YEL061C, strain CIN8, hits give low values): 0.973
- normalized growth (S. cerevisiae deletion strains, locus YER110C, hits give low values): 0.967
- normalized growth (S. cerevisiae deletion strains, locus YER155C, strain BEM2, hits give low values): 0.958
- normalized growth (S. cerevisiae deletion strains, locus YER167W, strain BCK2, hits give low values): 0.988
- normalized growth (S. cerevisiae deletion strains, locus YGL078C, strain dbp3, hits give low values): 0.959
- normalized growth (S. cerevisiae deletion strains, locus YGL086W, strain mad1, hits give low values): 0.98
- normalized growth (S. cerevisiae deletion strains, locus YGL248W, strain PDE1, hits give low values): 0.974
- normalized growth (S. cerevisiae deletion strains, locus YGR078C, strain PAC10, hits give low values): 0.999
- normalized growth (S. cerevisiae deletion strains, locus YGR135W, strain pre9, hits give low values): 0.985
- normalized growth (S. cerevisiae deletion strains, locus YGR229C, strain SMI1, hits give low values): 0.974
- normalized growth (S. cerevisiae deletion strains, locus YGR252W, strain gcn5, hits give low values): 0.957
- normalized growth (S. cerevisiae deletion strains, locus YHR030C, strain SLT2, hits give low values): 0.978 and 0.9
- normalized growth (S. cerevisiae deletion strains, locus YHR079C, strain IRE1 (second series), hits give low values): 0.972
- normalized growth (S. cerevisiae deletion strains, locus YHR079C, strain IRE1, hits give low values): 0.892
- normalized growth (S. cerevisiae deletion strains, locus YHR094C, strain hxt1, hits give low values): 0.965
- normalized growth (S. cerevisiae deletion strains, locus YHR129C, strain ARP1, hits give low values): 0.983
- normalized growth (S. cerevisiae deletion strains, locus YHR200W, strain rpn10, hits give low values): 0.98
- normalized growth (S. cerevisiae deletion strains, locus YIL066C, strain RNR3, hits give low values): 0.964
- normalized growth (S. cerevisiae deletion strains, locus YIL073C, strain SPO22, hits give low values): 0.965
- normalized growth (S. cerevisiae deletion strains, locus YIL125W, strain kgd1, hits give low values): 0.944
- normalized growth (S. cerevisiae deletion strains, locus YIR030C, strain dcg1, hits give low values): 0.962
- normalized growth (S. cerevisiae deletion strains, locus YJL095W, strain BCK1, hits give low values): 1.05 and 0.905
- normalized growth (S. cerevisiae deletion strains, locus YJL134W, strain LCB3, hits give low values): 0.962
- normalized growth (S. cerevisiae deletion strains, locus YJL168C, strain set2, hits give low values): 0.967
- normalized growth (S. cerevisiae deletion strains, locus YJL187C, strain SWE1 (second series), hits give low values): 0.983
- normalized growth (S. cerevisiae deletion strains, locus YJR043C, strain POL32, hits give low values): 1
- normalized growth (S. cerevisiae deletion strains, locus YJR066W, strain TOR1, hits give low values): 0.856
- normalized growth (S. cerevisiae deletion strains, locus YJR075W, strain HOC1, hits give low values): 0.998
- normalized growth (S. cerevisiae deletion strains, locus YKL009W, strain mrt4, hits give low values): 0.879
- normalized growth (S. cerevisiae deletion strains, locus YKL068W, hits give low values): 0.937 (active)
- normalized growth (S. cerevisiae deletion strains, locus YKL085W, strain MDH1 (second series), hits give low values): 0.919 (active)
- normalized growth (S. cerevisiae deletion strains, locus YKL085W, strain MDH1, hits give low values): 0.919 (active)
- normalized growth (S. cerevisiae deletion strains, locus YKL190W, strain CNB1, hits give low values): 0.979
- normalized growth (S. cerevisiae deletion strains, locus YKR001C, strain vps1, hits give low values): 0.947
- normalized growth (S. cerevisiae deletion strains, locus YLR039C, strain RIC1, hits give low values): 0.842
- normalized growth (S. cerevisiae deletion strains, locus YLR058C, strain SHM2, hits give low values): 0.957
- normalized growth (S. cerevisiae deletion strains, locus YLR102C, strain apc9, hits give low values): 0.97
- normalized growth (S. cerevisiae deletion strains, locus YLR113W, strain HOG1, hits give low values): 0.828 (active)
- normalized growth (S. cerevisiae deletion strains, locus YLR262C, strain YPT6, hits give low values): 0.859
- normalized growth (S. cerevisiae deletion strains, locus YLR268W, strain sec22, hits give low values): 1.04
- normalized growth (S. cerevisiae deletion strains, locus YLR330W, strain CHS5, hits give low values): 0.956
- normalized growth (S. cerevisiae deletion strains, locus YLR342W, strain FKS1 (second series), hits give low values): 0.999
- normalized growth (S. cerevisiae deletion strains, locus YLR371W, strain rom2, hits give low values): 0.962
- normalized growth (S. cerevisiae deletion strains, locus YLR418C, strain cdc73, hits give low values): 0.99
- normalized growth (S. cerevisiae deletion strains, locus YML016C, strain PPZ1, hits give low values): 0.97
- normalized growth (S. cerevisiae deletion strains, locus YML032C, strain rad52, hits give low values): 0.987
- normalized growth (S. cerevisiae deletion strains, locus YML124C, strain tub3, hits give low values): 0.968
- normalized growth (S. cerevisiae deletion strains, locus YMR078C, strain ctf18, hits give low values): 0.953
- normalized growth (S. cerevisiae deletion strains, locus YMR223W, strain ubp8, hits give low values): 0.968
- normalized growth (S. cerevisiae deletion strains, locus YMR263W, strain SAP30, hits give low values): 0.982
- normalized growth (S. cerevisiae deletion strains, locus YMR307W, strain GAS1, hits give low values): 0.953
- normalized growth (S. cerevisiae deletion strains, locus YNL067W, strain RPL9B, hits give low values): 1
- normalized growth (S. cerevisiae deletion strains, locus YNL128W, strain TEP1, hits give low values): 0.966
- normalized growth (S. cerevisiae deletion strains, locus YNL153C, strain GIM3, hits give low values): 0.997
- normalized growth (S. cerevisiae deletion strains, locus YNL183C, strain NPR1, hits give low values): 0.864
- normalized growth (S. cerevisiae deletion strains, locus YNL233W, strain BNI4, hits give low values): 1
- normalized growth (S. cerevisiae deletion strains, locus YNL250W, strain rad50, hits give low values): 0.941
- normalized growth (S. cerevisiae deletion strains, locus YNL271C, strain bni1, hits give low values): 0.951
- normalized growth (S. cerevisiae deletion strains, locus YNL298W, strain CLA4, hits give low values): 0.929
- normalized growth (S. cerevisiae deletion strains, locus YNL307C, strain MCK1, hits give low values): 0.979
- normalized growth (S. cerevisiae deletion strains, locus YNL322C, strain KRE1, hits give low values): 0.969
- normalized growth (S. cerevisiae deletion strains, locus YNR052C, strain pop2, hits give low values): 0.98
- normalized growth (S. cerevisiae deletion strains, locus YOL006C, strain TOP1, hits give low values): 1
- normalized growth (S. cerevisiae deletion strains, locus YOL012C, strain htz1): 1.04
- normalized growth (S. cerevisiae deletion strains, locus YOL147C, strain pex11, hits give low values): 0.975
- normalized growth (S. cerevisiae deletion strains, locus YOR061W, strain CKA2, hits give low values): 0.964
- normalized growth (S. cerevisiae deletion strains, locus YOR069W, strain VPS5, hits give low values): 0.966
- normalized growth (S. cerevisiae deletion strains, locus YOR136W, strain idh2, hits give low values): 0.977
- normalized growth (S. cerevisiae deletion strains, locus YOR144C, strain elg1, hits give low values): 0.972
- normalized growth (S. cerevisiae deletion strains, locus YOR184W, strain ser1, hits give low values): 0.98
- normalized growth (S. cerevisiae deletion strains, locus YOR231W, strain MKK1, hits give low values): 0.894
- normalized growth (S. cerevisiae deletion strains, locus YOR316C, strain cot1, hits give low values): 0.962
- normalized growth (S. cerevisiae deletion strains, locus YPL055C, strain LGE1, hits give low values): 0.964
- normalized growth (S. cerevisiae deletion strains, locus YPL241C, strain CIN2, hits give low values): 0.976
- normalized growth (S. cerevisiae deletion strains, locus YPL256C, strain CLN2, hits give low values): 0.851
- normalized growth (S. cerevisiae deletion strains, locus YPR119W, strain clb2, hits give low values): 0.958
- normalized growth (S. cerevisiae deletion strains, locus YPR141C, strain kar3, hits give low values): 0.921
- normalized growth (S. cerevisiae deletion strains, locus YPR163C, strain tif3, hits give low values): 0.986
- normalized growth (S. cerevisiae deletion strains, locus YPR167C, strain met16, hits give low values): 0.975
- normalized growth (S. cerevisiae deletion strains, strain wtn01, hits give low values): 0.983
- normalized growth (S. cerevisiae strains, strain wild type, hits give low values): 0.973
